Assay results: PubChem BioAssay (NCATS)
Records with an inconclusive call do not appear. Calls of active or inactive are those of the source. Calls come from the whole dose curve; as a rule, active = well fitted inhibition curve with a large enough effect in the signal ratio, with a control signal flat (not every such curve was filed as active); inconclusive = small, poorly fitted or top-dose-only effect, or effect the other way, or a change in a side signal; inactive = flat fitted curve, though single readings scatter; the % refers to the signal ratio.

Each compound was assayed against Glucocorticoid receptor (Homo sapiens) (UniProt P04150) (assay: qHTS assay for small molecule antagonists of glucocorticoid receptor signaling (AID 588533)). Settings: HeLa MMTV-bla, GRE beta-lactamase ratio, antagonist mode, 18 h; series mostly up to 76.8 µM; activity change, negative = inhibition: at the top concentration.
Sequence of Glucocorticoid receptor (Homo sapiens) (P04150 whole entry, looked up): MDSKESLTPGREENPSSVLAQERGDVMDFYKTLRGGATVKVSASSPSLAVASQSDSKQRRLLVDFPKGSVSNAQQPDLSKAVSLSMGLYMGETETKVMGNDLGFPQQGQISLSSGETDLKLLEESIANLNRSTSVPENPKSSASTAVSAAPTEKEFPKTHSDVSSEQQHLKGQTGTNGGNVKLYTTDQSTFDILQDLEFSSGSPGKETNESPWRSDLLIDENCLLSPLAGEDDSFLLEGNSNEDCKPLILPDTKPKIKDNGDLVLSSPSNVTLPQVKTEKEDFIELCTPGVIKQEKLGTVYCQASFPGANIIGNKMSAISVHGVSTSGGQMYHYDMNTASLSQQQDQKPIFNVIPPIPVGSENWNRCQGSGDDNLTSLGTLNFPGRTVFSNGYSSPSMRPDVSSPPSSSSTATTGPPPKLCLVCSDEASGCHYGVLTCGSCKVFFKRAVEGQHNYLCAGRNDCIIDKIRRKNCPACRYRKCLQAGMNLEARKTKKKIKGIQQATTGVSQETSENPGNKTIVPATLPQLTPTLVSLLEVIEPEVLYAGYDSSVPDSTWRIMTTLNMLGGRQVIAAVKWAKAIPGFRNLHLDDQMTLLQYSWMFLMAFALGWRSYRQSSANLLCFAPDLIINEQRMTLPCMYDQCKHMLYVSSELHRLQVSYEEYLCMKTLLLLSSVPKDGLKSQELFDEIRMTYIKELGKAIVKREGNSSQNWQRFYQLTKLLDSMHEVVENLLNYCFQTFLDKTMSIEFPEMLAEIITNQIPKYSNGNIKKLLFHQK
From the text: NIH Chemical Genomics Center [NCGC] U.S. Environmental Protection Agency [EPA] National Institutes of Environmental Health Sciences [NIEHS] National Toxicology Program [NTP] NCGC Assay Overview The Glucocorticoid receptor (GR), a nuclear receptor subfamily member and its natural ligands includes […] etc. The GR is a validated drug target for inflammation. GR ligands such as dexamethasone are clinically available as anti-inflammatory drugs. Glucocorticoids implicate a role in carbohydrate, protein and lipid metabolisms and programmed cell death. They are also a component of many chemotherapy regimens for the treatment of leukemias, lymphomas, and myelomas because of their role in the induction of apoptosis.
NCGC Assay Protocol Summary Using a beta-lactamase reporter-gene under control of glucocorticoid response element (GRE), a cell-based assay [CellSensor MMTV-bla HeLa cell line assay developed by Invitrogen] was used to measure GR ligands signaling. CellSensor MMTV-bla HeLa cells were used with assay medium containing 1% charcoal/dextran treated FBS, 0.1 mM NEAA, 1 mM sodium pyruvate and 25mM HEPES. The assay was performed in clear bottom black Greiner 1536-well plates. Library compounds were measured for their ability to inhibit the reporter gene activity. Compounds were screened in a titration series in 1536-well format. […] Data was normalized relative to Dexamethasone control (2 nM, 100%), and DMSO only wells (basal, 0%). Concentration-response titration points for each compound were fitted to the Hill equation yielding concentrations of half-maximal inhibition (IC50) and maximal response (efficacy) values. qHTS protocol for GR beta-lactamase assay in antagonist mode [Step] [Parameter] [Value] [Description] 1. Reagent; 5 uL; 1500 cells/well 2. Incubation; 37 C for 3-5 hrs 3. Compounds; 23 nL; 0.59 nM to 92 uM 4. […] Agonist (Stimulator); 1uL; Dexamethasone at 2 nM (final) concentration 6. Incubation; 37 C for 18 hrs 7. Detection reagent; 1 uL of CCF4-dye 8. Incubation; RT for 2 hrs 9. Detection; Fluorescence; Envision plate reader
% is set by controls: 0 for no effect and ±100 for the full control effect.

Compound | activity change, negative = inhibition | Potency
O=C(Nc1ccccc1-c1ccc(Cl)cc1)c1cccnc1Cl | -2.18% (inactive) | –
Nc1ccc(Cl)cc1N | -10.8% (inactive) | –
O=C(O)c1cc(Oc2ccc(C(F)(F)F)cc2Cl)ccc1[N+](=O)[O-] | -21.9% (inactive) | –
CCCCOC(=O)c1ccccc1C(=O)OCc1ccccc1 | 6.59% (inactive) | –
CCCCCCCCCC(CC)c1ccc(S(=O)(=O)O)cc1 (centres undefined) | – | inactive
c1cc2ccc3cccc4ccc(c1)c2c34 | 5.94% (inactive) | –
CC(=O)[O][Hg][c]1ccccc1 | – | 141 nM (active)
Clc1cnc(Oc2ccc(Oc3ncc(Cl)cc3Cl)cc2)c(Cl)c1 | -0.656% (inactive) | –
O=S(=O)(O)C(F)(F)C(F)(F)C(F)(F)C(F)(F)F | 11.6% (inactive) | –
CC(C)Oc1cccc(NC(=O)c2ccccc2C(F)(F)F)c1 | 19.2% (inactive) | –
Cc1cc(O)ccc1Cl | 7.08% (inactive) | –
Nc1ccc(N=Nc2ccccc2)cc1 | 1.95% (inactive) | –
C=CC(=O)NCNC(=O)C=C | – | inactive
ClC1=C(Cl)[C@]2(Cl)[C@@H]3[C@@H]4C[C@@H]([C@H]5O[C@@H]45)[C@@H]3[C@@]1(Cl)C2(Cl)Cl | 4.79% (inactive) | –
CCO/N=C(\CC)C1=C(O)CC(c2c(C)cc(C)cc2C)CC1=O (centres undefined) | -1.75% (inactive) | –
CCCCC(CC)COC(=O)c1ccccc1C(=O)OCC(CC)CCCC (centres undefined) | – | inactive
O=[N+]([O-])/N=C1\NCCN1Cc1ccc(Cl)nc1 | 15.5% (inactive) | –
COc1nn(CSP(=S)(OC)OC)c(=O)s1 | 7.63% (inactive) | –
Nc1ccc(Sc2ccc(N)cc2)cc1 | – | inactive
O=S(=O)(c1ccc(Cl)cc1)c1ccc(Cl)cc1 | – | inactive
CCCCCCCCCCCCCCCC[N+](C)(C)C | 15% (inactive) | –
O=C(O)COc1ccccc1 | 2.87% (inactive) | –
CCOCCOC(C)=O | 1.24% (inactive) | –
OCCCBr | 24.9% (inactive) | –
C=CCC1=C(C)C(OC(=O)C2C(C=C(C)C)C2(C)C)CC1=O (centres undefined) | 21.7% (inactive) | –
O=C(O)COc1nc(Cl)c(Cl)cc1Cl | 12.1% (inactive) | –
O=C(O)C(Cl)Cl | – | inactive
C1CCC(NC2CCCCC2)CC1 | – | inactive
Nc1ccc(Cl)cc1 | -5.46% (inactive) | –
